Measured values reported in the supplement of paper PMC6555819.

Columns and labels:
Assay in all cases: PBM binding z-score (relative to random genomic background probes); higher = stronger binding; sequences stand for … in GC…GCGATTGACAGCGTAGAATGAAGG
[1] = test system: FXR:RXRa (NR concentration 270 nM, RXRa partner concentration 90 nM)
How it was run: (§1)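 Each nuclear receptor dimer, without ligand, was incubated for 1 h on custom Agilent 4×180K protein-binding microarrays. Binding was detected with antibodies against each partner (one per run), and scanned fluorescence was regression-normalized. The binding z-scores are referenced to random human genomic background probes.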

[2] = test system: LXRa:RXRa (NR concentration 270 nM, RXRa partner concentration 90 nM)
How it was run: as §1

[3] = test system: LXRa homodimer (NR concentration 270 nM)
How it was run: as §1

[4] = test system: LXRb:RXRa (NR concentration 270 nM, RXRa partner concentration 90 nM)
How it was run: as §1

[5] = test system: LXRb homodimer (NR concentration 270 nM)
How it was run: as §1

[6] = test system: PPARa:RXRa (NR concentration 270 nM, RXRa partner concentration 90 nM)
How it was run: as §1

[7] = test system: PPARg:RXRa (NR concentration 180 nM, RXRa partner concentration 90 nM)
How it was run: as §1

[8] = test system: PPARg:RXRa 270nM:90nM, anti-RXR (NR concentration 270 nM, RXRa partner concentration 90 nM)
How it was run: as §1

[9] = test system: PPARg:RXRa 30nM:10nM, anti-RXR (NR concentration 30 nM, RXRa partner concentration 10 nM)
How it was run: as §1

[10] = test system: PPARg:RXRa 90nM:30nM, anti-RXR (NR concentration 90 nM, RXRa partner concentration 30 nM)
How it was run: as §1

| Sequence | PBM binding z-score [1] | PBM binding z-score [2] | PBM binding z-score [3] | PBM binding z-score [4] | PBM binding z-score [5] | PBM binding z-score [6] | PBM binding z-score [7] | PBM binding z-score [8] | PBM binding z-score [9] | PBM binding z-score [10] |
| --- | --- | --- | --- | --- | --- | --- | --- | --- | --- | --- |
| ACTAGTAGGCCAAGTTTGGGTCACTCAAACAAAG | 0.368 | 0.0962 | -0.261 | 0.884 | -0.17 | 2.34 | 2.17 | 2.27 | 0.504 | 1.13 |
| TCTAGTTGGTCAACGGTCACACACTCGAAATGCG | 0.705 | 0.745 | 0.892 | 1.04 | 0.0272 | 2.38 | 3.99 | 5.35 | 4.78 | 5.32 |
| CCTCGGAGGACAACATGAGGTCAGAGCTGCCAGA | 1.56 | 3.37 | 3.95 | 2.18 | -0.278 | 2.38 | 0.717 | 0.534 | -0.623 | 0.0899 |
| ATCTCTAGGTAAGACTCAGTTGAGTGAAGAACGC | 0.19 | 0.256 | -0.143 | 0.303 | 0.234 | -0.0553 | 0.0512 | 0.121 | -0.116 | -0.195 |
| TTACCAAGGTGAGCTGAGGGCGTTGATCCAACTC | 0.29 | -0.133 | -0.543 | -0.27 | -1.16 | 0.372 | -0.203 | -0.041 | -0.278 | -0.0993 |
| ACTAGCAGGCCAAGTTGGGGTCACTCAAACAAAG | 3.18 | 3.16 | 0.123 | 4.07 | -0.00108 | 4.63 | 1.63 | 2.88 | 0.385 | 1.96 |
| AATACAGGGTCACTAGGCCTGAGTAGGTACGAAT | 6.29 | 4.71 | 0.651 | 3.72 | 0.544 | 5.53 | 6.71 | 5.29 | 2.26 | 4.42 |
| CCTAGTTAGTCAGGAGGTCACACACCGGATATGA | 3.41 | 3.69 | 2.46 | 3.68 | 1.17 | 4.29 | 2.42 | 3.19 | 1.24 | 2.16 |
| GCAGACACGTGAAACGCAGGTAACTCAGGGTGGC | -0.868 | -0.737 | -0.81 | -0.691 | -1.29 | -0.718 | 0.584 | -0.446 | -0.559 | -0.87 |
| TAGCCTAGGTCATGAGGGCCAGTATAGTGTCGGC | 3.91 | 3.07 | 0.189 | 1.73 | -0.262 | 3.69 | 2.94 | 2.69 | 0.483 | 1.94 |
| ACTAGCAGGCCAAGTTTGGGTCCCTCAAACAAAG | -0.607 | -0.657 | -0.583 | -0.842 | -0.875 | -0.286 | -0.709 | -0.928 | -1.06 | -1.05 |
| AATACAGGGTCATCGTAGGACAGAGTACGCACAG | 7.26 | 6.53 | 2.99 | 4.91 | 1.66 | 5.73 | 6.66 | 6.04 | 3.07 | 4.95 |
